40 compounds from PubChem BioAssay (NCI) can be followed below.

Each structure is given as a SMILES string. “And” between values parts separate entries of the source, which are not always exact repeats. Equal values may be shown once. The panel holds about 83,000 compounds, 20% with a hit somewhere; the sample as a whole holds those more often.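 Plates (96-well) were seeded with cells, treated with compound at one concentration, and incubated for 48 hours before percent growth was determined.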 Values without a mark were called inactive. The source made the active and inactive calls. How the source made its calls: active means growth percent below 10; inactive means the rest.

The experiment has as its system MDA-MB-468 breast. The experiment can be described thus: NCI-60 one-dose screen, 48 h (100 = growth as untreated, 0 = no growth, -100 = all killed). The following applies: 10 µM unless noted.
For `CCSCC1CC(O)(c2ccccc2)C(c2ccccc2)C(c2ccc(Cl)cc2)O1` (stereo not given), the growth was 35.9%. As for `COc1ccc(-c2nc(Nc3nc4ccccc4[nH]3)nc(N)c2C#N)cc1`, the growth is 121%. For the compound `COc1ccc2c(c1)CCCC21C(=O)Nc2c(Cl)cccc21` (stereo not given), the growth was 109%. Next, `Cc1nc2ncccc2nc1Nc1ccc(S(=O)(=O)Nc2ccccn2)cc1`: 109%; `Oc1c(Cl)cc(Cl)c2ccc(CN3CCNCC3)nc12`: 34.4%; `CCC1=Cc2cc(OC)ccc2OC12C=Cc1cc(OC)ccc1O2` (stereo not given): 69.6%. For `Nc1c(Br)cc2c(c1Br)Cc1cc([N+](=O)[O-])ccc1-2`, the growth is -54.8% (active). Then `COc1cc(/C=N/NC(=O)c2ccc(C)nc2)cc(OC)c1OC`, with 98.5%; and `O=C(NNC(=S)Nc1ccccc1)c1cc2ccc1CCc1ccc(cc1)CC2`, with 67%.

Turning to `CS(=O)(=O)c1ccc(N/N=C/c2c(-c3ccc(S(C)(=O)=O)cc3)[nH]c3ccc(F)cc23)cc1`, the growth is 64.3%.

For the compound `CCCCC[C@H]1CC=C2C(=O)C=C[C@@H]2CC=CCCCC(=O)O[C@@H](CCCCC)CC=C2C(=O)C=C[C@@H]2CC=CCCCC(=O)O[C@@H](CCCCC)CC=C2C(=O)C=C[C@@H]2CC=CCCCC(=O)O1`, the growth was 7.64% [8.75 µM] (active).

Turning to `CC(=O)O[C@H]1CC[C@@]2(C)[C@@H](CC[C@@H]3[C@@H]2CC[C@@]2(C)[C@H]3CC[C@]2(O)C(C)=O)C1`, the growth was 94.1%. For `COc1ccc(C2=Nn3c(nnc3-c3ccc(Cl)cc3N)SC2)cc1`, the growth was 100%. For `O=C(NNc1nc2cc(F)ccc2n2c(CN3CCCC3)ccc12)c1cnccn1`, the growth was -14.4% (active). In the case of `C#CCOc1c(OC)cc(C(=O)/C(C)=C/c2cccc(N=[N+]=[N-])c2)cc1OC`, the growth was 24.2%.

Turning to `Cc1cn(C2CCCCO2)c(=O)nc1NO` (stereo not given), the growth was 65%. Next, `O=C(CSc1nccc(Nc2ccc(S(=O)(=O)Nc3nccs3)cc2)n1)c1ccc(C(F)(F)F)cc1`: 97%; `CCOC(=O)c1c(NCC(=O)Nc2ccc(Br)cc2)sc2c1CCCC2`: 7.05% (active).

`CNc1ncc2cc(-c3cc(NC(=O)NCCC(C)(C)C)c(F)cc3C)c(C)nc2n1`: the growth was 52.7%.

As for `COc1ccc(/C=C/C(=O)c2c(C)nc3ccccc3c2/C=C/c2ccccc2)c(OC)c1`, the growth is 87%. For the compound `Nc1ncnc2c1C(c1ccccc1)c1ccc3ccccc3c1O2` (stereo not given), the growth was 86.5%. `CC(=O)NC(Cc1ccccc1)C(=O)Oc1ccc2ccccc2c1` (stereo not given): the growth was 107% and 119%. For the compound `NS(=O)(=O)Oc1ccc(-c2ccc3sccc3c2)cc1`, the growth was 87.1%. `O=S(=O)(O)c1cccc(Nc2ccc3ccccc3c2)c1`: the growth was 105%. `Cc1cc(SCc2ccccc2)nc(N)n1`: the growth was 110%. Regarding `CC(=O)c1cc(C(=O)N2c3ccccc3Sc3ccccc32)n2ccc3ccccc3c12`, the growth was 43.4%. With `O=S(=O)(NCCCNc1nccc(-c2c(-c3ccc(F)c(O)c3)nc3sccn23)n1)c1ccc(Cl)cc1`, the growth is 82.8%. With `CCCCOc1ccc(/C=N/Nc2cc(C)nc3ccc(Br)cc23)cc1`, the growth is 32.2%. Take `N#CC1=C(N)Oc2c(ccc3cccnc23)C1c1ccccc1` (stereo not given): the growth was -7.81% (active). For `O=C(O)c1ccnc(Br)c1`, the growth is 91.1%.

For `O=C1Nc2ccc(Cl)cc2/C1=C/c1cccs1`, the growth is -4.25% (active). Next, `COc1ccc2oc(=O)cc(Cn3cc(Cn4cnc5c4c(=O)n(C)c(=O)n5C)nn3)c2c1`: 101%; `Cc1ccc(N)c(S(=O)(=O)O)c1`: 82.6%. With `O=c1[nH]nnc2cc(Cl)ccc12`, the growth was 104%. Consider `COc1cc(-c2nc3c(c(C)nc4c3nnn4-c3ccccc3)c(=O)o2)cc(OC)c1OC`, for which the growth is 110%. Then `Oc1ccc([S+](c2ccc(O)cc2)c2ccc(O)cc2)cc1`, with 98%.

For the compound `COc1ccc(C2CC(c3ccccc3)=Nc3ccccc3S2)cc1` (stereo not given), the growth was 102%. Take `CC(=O)c1nc2ccccc2n1CCNC(N)=O`: the growth was 60.8%.

Turning to `CC(=O)OC[C@]12CCC(C)(C)C[C@H]1[C@@]1(O)[C@H](O)C[C@@H]3[C@@]4(C)CCCNC(C)(C)[C@@H]4CC[C@@]3(C)[C@]1(C)CC2`, the growth is 115%. Regarding `O=C(c1nn(-c2ccc(Cl)cc2)cc1O)n1nc(C(F)(F)F)cc1-c1ccccc1`, the growth was 32.8%.
